Measurements: PubChem BioAssay AID2409 (Southern Research Specialized Biocontainment Screening …, 2010)
Measured potencies and affinities stand elsewhere. Unmarked numbers belong to inactive results. No rule for the calls is given here.

Test: Venezuelan equine encephalitis virus CPE inhibition in Vero cells, confirmatory stage (AID 2409)
Conditions: VEEV-infected Vero cells; series mostly up to 66.6 µM; CPE inhibition: at the top concentration

SMILES	CPE inhibition
COc1ccc(-c2csc(N(Cc3ccccc3)C(=O)c3ccccc3Cl)n2)cc1	16.8%
COc1ccc(-c2csc(N(C)C(=O)c3ccccc3Cl)n2)cc1	-57.3%
Cc1cc(OC(=O)c2c(F)cccc2F)n(Cc2ccccc2)n1	-10.9% [at 134 µM]
Nc1ccc2nc3n(c(=O)c2c1)CCC3	-26.1%
O=C(CSc1nc2ccccc2c(=O)n1-c1ccc(F)c(Cl)c1)Nc1ccc2c(c1)CCC2	-0.76%
O=C(CSc1nc2ccccc2c(=O)n1-c1ccc(F)cc1)Nc1ccc2c(c1)OCCO2	-20.3%
O=C(CSc1nc2ccccc2c(=O)n1-c1ccc(F)cc1)Nc1ccc2c(c1)CCC2	-15.7% [at 134 µM]
O=C(CSc1nc2ccccc2c(=O)n1-c1ccccc1F)Nc1ccc2c(c1)CCC2	-5.29%
CC1CC(C)CN(C(=O)CSc2nc3ccccc3c(=O)n2-c2ccc(F)cc2)C1 (stereo not drawn)	-17.1%
O=C(CSc1nc2ccccc2c(=O)n1-c1ccc(Cl)c(Cl)c1)Nc1ccc2c(c1)CCC2	-27.2%
OC1c2cc(Br)ccc2N=C2CCCCCN21 (stereo not drawn)	-33.9% [at 134 µM]
O=C(CSc1nc2ccccc2c(=O)n1-c1ccc(F)cc1F)Nc1ccc2c(c1)CCC2	2.77% [at 134 µM]
OC1c2c(F)cccc2N=C2CCCCCN21 (stereo not drawn)	-30.5% [at 134 µM]
O=c1c2cc(Cl)cc(Cl)c2nc2n1CCC2	-11.7%
CCCN(C(=O)c1ccccc1Cl)c1nc(-c2ccc(OC)cc2)cs1	1.7%
O=c1c2cccc(Cl)c2nc2n1CCC2	-11.8%
O=C(CSc1nc2ccccc2c(=O)n1-c1ccc(F)cc1F)Nc1ccc(N2CCOCC2)cc1	-5.87% [at 134 µM]
O=[N+]([O-])c1ccc2c(c1)C(O)N1CCCC1=N2 (stereo not drawn)	-4.15%
CC1(O)c2cc(Br)ccc2N=C2CCCN21 (stereo not drawn)	-18%

SMILES	CPE inhibition
COc1cccc(-n2c(SCC(=O)Nc3ccc4c(c3)CCC4)nc3ccccc3c2=O)c1	-32.3%
O=c1c2cc(Br)ccc2nc2n1CC/C2=C/c1ccccc1	-43.2%
COc1ccccc1NC(=O)CSc1nc2ccccc2c(=O)n1-c1ccc(F)cc1	15.2%
Cc1cccc2c(=O)n3c(nc12)CCC3	-4.01%
CC(=O)Nc1ccc2nc3n(c(=O)c2c1)CCC3	-33.2%
OC1c2cc(I)ccc2N=C2CCCN21 (stereo not drawn)	-61.1% [at 134 µM]
Cc1ccc2nc3n(c(=O)c2c1)CCC3	3.91%
OC1c2c(F)cccc2N=C2CCCCN21 (stereo not drawn)	-13.1% [at 134 µM]
OC1c2cc(Br)ccc2N=C2CCCCN21 (stereo not drawn)	-26.5% [at 134 µM]
O=C(CSc1nc2ccccc2c(=O)n1-c1ccccc1)Nc1ccc2c(c1)CCC2	-9.34%
O=C(CSc1nc2ccc(F)cc2c(=O)n1-c1ccccc1)Nc1ccc2c(c1)CCC2	-96.1% [at 134 µM]
O=c1c2cc([N+](=O)[O-])ccc2nc2n1CCC2	-0.71%
OC1c2c(F)cccc2N=C2CCCN21 (stereo not drawn)	0.79% [at 134 µM]
O=c1c2cc(I)ccc2nc2n1CCC2	-48.4%
O=c1c2c(F)cccc2nc2n1CCC2	-5.78%
Cc1cccc2nc3n(c(=O)c12)CCC3	-1.93%
O=C(CSc1nc2cccc(I)c2c(=O)n1-c1ccccc1)Nc1ccc2c(c1)CCC2	-11.4% [at 134 µM]
O=C(CSc1nc2cccc(F)c2c(=O)n1-c1ccccc1)Nc1ccc2c(c1)CCC2	19.4% [at 134 µM]
O=C(CSc1nc2ccccc2c(=O)n1-c1ccc(F)cc1)Nc1cccc2ccccc12	-2.62%
